Bioassay records deposited in PubChem by National Center for Advancing Translational Sciences (NCATS).
Pf growth 96h = P. falciparum growth inhibition at 96 hour, primary screen for plastid delayed-death inhibitors. actives 6.9% (n = 320,000). Potency, µM (top dose mostly 28.7 µM), for the others: at the highest dose activity change, negative = inhibition, most hits filed as inhibitors. AID 504834. P. falciparum luciferase reporter growth, 96 h; also: potency is read from the fitted curve at half-maximal effect; % is scaled to controls: 0 for no effect and ±100 for the full control effect
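Readout is luminescence from an integrated firefly luciferase in P. falciparum. Red cells, 2% hematocrit and 0.05% parasitemia final, were cultured with compound through two parasite generations (96 hours) at 37 C, 5% CO2.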
CHX counter = counter-screen for Shiga toxin inhibitors: cycloheximide protein synthesis inhibition | actives 12% (n = 300,000) | max response, % | cell reporter, cycloheximide protein synthesis inhibition counterscreen | AID 2314; in the data active = max response mostly above about 13%, no sharp cut-off; inactive = mostly below about 14%; also: read at 38.3 µM for the half of the compounds with a filed dose; 0% is about no effect
HCMV inh = inhibitors of human cytomegalovirus. HFF cells, HCMV-luciferase reporter, 72 h; stronger effect = lower value. activity change, negative = inhibition, % at 57.5 µM. actives 4.5% (n = 410,000); in the data active = activity change below about -60%; inconclusive = no clear call, values can overlap the other calls; inactive = above about -39%; also: % is scaled to controls: 0 for no effect and ±100 for the full control effect
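Cell-based, HFFs, 1000 cells/well, 16 h 37C; cpds in DMSO + HCMV-luc, MOI 1 PFU/cell; 72 h 37C; OneGlo luminescence after 5 min RT; norm. to buffer vs Salinomycin 10uM.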
Shiga toxin inh = blocks Shiga toxin action in Vero cells | AID 2315 | inhibition, % at 38.7 µM | actives 9.2% (n = 290,000) | Vero cells, Shiga toxin protein synthesis inhibition reporter; in the data active = inhibition mostly above about 28%, no sharp cut-off; inactive = mostly below about 43%; also: 0% is about no effect
Pf growth 48h = P. falciparum growth inhibition at 48 hours (one generation); P. falciparum luciferase growth in erythrocytes, 48 h; Potency, µM (series often up to 28.7 µM), inactives show top-dose activity change, negative = inhibition, hits mostly inhibitors; actives 5.9% (n = 310,000); also: potency is read from the fitted curve at half-maximal effect; % is scaled to controls: 0 for no effect and ±100 for the full control effect
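Parasite viability was followed by luminescence of a genomically integrated firefly luciferase. Cultures held 0.1% parasitemia at 2% hematocrit (final), incubated under 5% CO2 at 37 C.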
Active calls of the source: *. Hits are enriched below; roughly 20% of the tested compounds scored in any of these assays. Unless noted, calls follow the shape of the dose curve; as a rule, active = well fitted inhibition curve with a large enough effect; inconclusive = small, poorly fitted or top-dose-only effect, or another doubt; inactive = no such curve, though single readings can be large or run the other way.

How did OCCN1CCN(CC(O)COc2ccc(Cl)cc2)CC1 (centres undefined) do in these assays?
Pf growth 96h: 9.4%; CHX counter: -0.7; HCMV inh: 11.7; Shiga toxin inh: -28.7; Pf growth 48h: 5.1%

What do the screens show for `COc1cccc(C(=O)Nc2nnc(C3CCCO3)s2)c1` (centres undefined)?
Pf growth 96h: 87.1%; CHX counter: 25.3*; HCMV inh: 61.1; Shiga toxin inh: 59.4*

What do the screens show for `O=C(NC(=S)Nc1ccc2c(c1)OCCO2)c1ccccc1F`?
Pf growth 96h: inconclusive; CHX counter: 40.9*; HCMV inh: 32.5; Shiga toxin inh: 144.9*; Pf growth 48h: inconclusive

Results for CCCCN(C(=O)Cc1ccc(S(=O)(=O)N2CCOCC2)s1)c1ccccc1 ?
Pf growth 96h: 11.7µM*; HCMV inh: -16.8; Pf growth 48h: inconclusive

How did CN1OC[C@@H]2CN(S(=O)(=O)c3cccc(C(F)(F)F)c3)[C@H](c3ccc(N4CCCCC4)cc3)C[C@@H]21 do in these assays?
HCMV inh: 36.1

Results for O=C(/C(=C(\O)c1ccccc1)c1ncc[nH]1)c1ccccc1 ?
Pf growth 96h: inconclusive; CHX counter: 1.6; HCMV inh: -17.8; Shiga toxin inh: -3.7; Pf growth 48h: inconclusive

Results for CC1(C(=O)NS(=O)(=O)c2ccc(Cl)s2)CCN1C(=O)C1(c2ccc(Cl)cc2)CCC1 (centres undefined) ?
HCMV inh: 2.1

Results for CCN(CC)C(=O)COc1ccc(/C(C)=N/NC(=O)c2ccccc2-n2cccc2)cc1 ?
Pf growth 96h: inconclusive; CHX counter: -2.8; HCMV inh: 50.3; Shiga toxin inh: 2.0; Pf growth 48h: inconclusive

What do the screens show for `COc1ccc(NC(C)=O)cc1NS(=O)(=O)c1cn(C)c(=O)n(C)c1=O`?
Pf growth 96h: -4.2%; CHX counter: -1.9; HCMV inh: 100.7; Shiga toxin inh: 7.4; Pf growth 48h: 18.9%

Results for O=C(Nc1nc(-c2ccc(S(=O)(=O)N3CCOCC3)cc2)cs1)c1ccccc1 ?
Pf growth 96h: 8.28µM*; CHX counter: -2.0; HCMV inh: -91.5*; Shiga toxin inh: -9.3; Pf growth 48h: 8.28µM*

Results for Cc1cc2ncc(-c3ccc(Cl)cc3)c(N)n2n1 ?
Pf growth 96h: -38.4%; CHX counter: 43.5*; HCMV inh: 83.8; Shiga toxin inh: 63.6*; Pf growth 48h: 62.5%

What do the screens show for `CC(NC(=O)C(Cc1ccccc1)N1C(=O)C2C3CCC(C3)C2C1=O)c1ccccc1` (centres undefined)?
Pf growth 96h: 27.9%; CHX counter: 4.6; HCMV inh: -61.1*; Shiga toxin inh: -8.2; Pf growth 48h: inconclusive

Results for CCOC(=O)c1cccc(NS(=O)(=O)c2cc3c(cc2C)NC(=O)CO3)c1 ?
HCMV inh: -22.5

What do the screens show for `O=C(NC(=S)Nc1ccc2oc(=O)ccc2c1)c1ccccc1F`?
Pf growth 96h: 35.4%; CHX counter: 24.6*; HCMV inh: 0.7; Shiga toxin inh: -13.7; Pf growth 48h: 33.2%

How did Cc1ccc(C(=O)CSc2nccn2-c2ccccc2)cc1 do in these assays?
Pf growth 96h: 108.4%; CHX counter: 48.9*; HCMV inh: 10.8; Shiga toxin inh: 143.3*; Pf growth 48h: 31.6%

How did CCn1cc[n+](C)c1P(c1ccccc1)c1ccccc1 do in these assays?
Pf growth 96h: inconclusive; CHX counter: -4.7; HCMV inh: -76.2*; Shiga toxin inh: -10.8; Pf growth 48h: 1.31µM*

How did Cc1cc(=O)c2ccc(Cl)cc2[nH]1 do in these assays?
Pf growth 96h: inconclusive; CHX counter: -5.3; HCMV inh: -12.0; Shiga toxin inh: -9.7; Pf growth 48h: inconclusive

Results for CSc1ccc(CN(C)C(=O)C(c2ccccc2)c2ccccc2)cc1 ?
Pf growth 96h: inconclusive; CHX counter: -0.9; HCMV inh: -32.8; Shiga toxin inh: -2.3; Pf growth 48h: 8.28µM*

Results for O=c1[nH]nc(SCCS(=O)(=O)c2ccc(F)cc2)n1-c1ccc2c(c1)OCCO2 ?
Pf growth 96h: 5.7%; CHX counter: 1.7; HCMV inh: -80.7*; Shiga toxin inh: 1.2; Pf growth 48h: 6.1%

How did COc1cc(/C=N/NC(=O)c2cccs2)ccc1O do in these assays?
Pf growth 96h: 35.3%; CHX counter: 51.7*; HCMV inh: -16.4; Shiga toxin inh: 97.2*; Pf growth 48h: 76.2%

What do the screens show for `O=C(NCc1cccs1)C1CCCN1C(=O)Nc1ccccc1Cl` (centres undefined)?
Pf growth 96h: -16.0%; CHX counter: -5.2; HCMV inh: -25.2; Shiga toxin inh: -8.0; Pf growth 48h: 31.8%

Results for Cc1ccc(S(=O)(=O)N(C)CC(=O)Nc2cccnc2)cc1 ?
Pf growth 96h: 21.4%; CHX counter: 1.4; HCMV inh: -20.6; Shiga toxin inh: -5.1; Pf growth 48h: inconclusive

Results for O=C(Nc1ccc(F)cc1)C(c1ccncc1)N1CCN(C(=O)c2ccco2)CC1 (centres undefined) ?
HCMV inh: 6.1

How did CCC(=O)N1CCc2nc(-c3ccccc3)sc2C1 do in these assays?
Pf growth 96h: -14.2%; CHX counter: 24.9*; HCMV inh: 40.5; Shiga toxin inh: 69.4*; Pf growth 48h: 2.9%

What do the screens show for `COc1ccccc1Cn1nnc2c(=O)[nH]c(C3CCN(C(=O)c4ccccc4Cl)CC3)nc21`?
Pf growth 96h: 2.7%; CHX counter: -4.7; HCMV inh: 9.8; Shiga toxin inh: -9.1; Pf growth 48h: 9.28µM*

Results for Cc1cc(Cl)c(OCCOCCN2CCC(C)CC2)c(Br)c1 ?
Pf growth 96h: 11.7µM*; CHX counter: -6.6; HCMV inh: inconclusive; Shiga toxin inh: -6.4; Pf growth 48h: inconclusive

What do the screens show for `COc1cccc(/C=N/Nc2snc(SC)c2C#N)c1`?
Pf growth 96h: inconclusive; CHX counter: 27.0*; HCMV inh: 5.6; Shiga toxin inh: 66.8*; Pf growth 48h: 41.4%

Results for Cc1ccccc1Oc1ccc2c(c1)[C@@H]1C[C@H](N(C)C(=O)Nc3cc(Cl)cc(Cl)c3)[C@H]([C@H](C)O)C(=O)N1CC2 ?
HCMV inh: 3.4

What do the screens show for `COC(=O)c1ccc(OCCOc2ccc(C(=O)OC)cc2)cc1`?
Pf growth 96h: 6.2%; CHX counter: 1.8; HCMV inh: inconclusive; Shiga toxin inh: 13.0

What do the screens show for `COc1ccc(-c2nc(C(F)(F)F)c(OC)o2)cc1OC`?
Pf growth 96h: 0.2%; CHX counter: -3.5; HCMV inh: -27.9; Shiga toxin inh: -14.6; Pf growth 48h: 9.3%

What do the screens show for `COCCn1c(C)cc(C(=O)COC(=O)c2ccc(NC(=O)CC#N)cc2)c1C`?
CHX counter: 40.2*; HCMV inh: 92.8; Shiga toxin inh: 72.6*; Pf growth 48h: -38.0%

Results for CCOc1cccc2sc(N3CCN(C(=O)c4ccc5ncsc5c4)CC3)nc12 ?
Pf growth 96h: 11.7µM*; HCMV inh: -10.2; Pf growth 48h: inconclusive

Results for O=C(Cc1cccs1)NCc1ccccc1 ?
Pf growth 96h: inconclusive; CHX counter: 9.9; HCMV inh: 41.9; Shiga toxin inh: 26.0; Pf growth 48h: 56.8%
